In all, about 330,000 compounds went through this assay and about 1,500 (0.45%) were called active. Roughly 6% stayed inconclusive and do not appear here. The list comes from a sample in which actives are over-represented; it also holds similar structures and randomly drawn compounds. Unmarked numbers belong to inactive results. Calls come from the whole dose curve; tested in A549 cells.
% is set by controls: 0 for no effect and ±100 for the full control effect; potency is the fitted concentration of half-maximal effect.

A short description of this test: qHTS for Stage-Specific Inhibitors of Vaccinia Orthopoxvirus: Venus Reporter Primary qHTS. Note: nearly all actives have a fitted effect of over 30% in size. To be noted: Vaccinia virus Venus reporter expression, fluorescence; series mostly up to 36.5 µM; activity change, negative = inhibition: at the top concentration. (In qHTS, concentration-response curves come from the screen itself.)
As for `COc1ccc(C(C)(O)c2nc(-c3ccc(C)c(C)c3)cs2)cc1` (stereo not drawn), the “activity change, negative = inhibition” value was -24.7%.

Regarding `COc1ccc(-c2coc3c(C(=O)NC(C)C)cccc23)c(C)c1`, the “activity change, negative = inhibition” value was -4.73%.

As for `CSc1nc(Nc2ccc(F)cc2)cc(-c2ccccc2)n1`, the “activity change, negative = inhibition” value is -18.6%.

Take `O=c1[nH]nc(SCCS(=O)(=O)c2ccc(F)cc2)n1-c1ccccc1C(F)(F)F`: the Potency was 3.16 µM (active).

Consider `CCc1nc2c(OCc3ccc(C(=O)OC)cc3)cccn2c1N(C)C(=O)C(C)C`, for which the “activity change, negative = inhibition” value was -10.2%.

On to `Cc1cc(/C=C2/SC(=O)N(CC(=O)N3CCCC3)C2=O)ccc1N1CCOCC1`, for which the “activity change, negative = inhibition” value is -17.6%.

Consider `Cc1c(Cl)c([N+](=O)[O-])nn1CCCC(=O)Nc1cc(Cl)ccc1Cl`, for which the “activity change, negative = inhibition” value is -17.6%.

Consider `CC(C)C[C@H]1CN([C@@H](Cc2ccccc2)CN2CCC[C@@H]2CN2C(=O)C(=O)NC[C@@H]2Cc2ccc(O)cc2)C(=O)C(=O)N1CCc1ccccc1`, for which the “activity change, negative = inhibition” value was -8.63%.

For `COC(=O)c1ccc2nc(-c3ccc(C)cc3)c(Cc3ccc(OC)cc3C)n2c1`, the “activity change, negative = inhibition” value is -2.33%.

`COC(=O)[C@]12CCCCC=C1N(Cc1ccco1)C(=O)[C@H](CC(=O)NCCCCc1ccccc1)C2`: the “activity change, negative = inhibition” value was -2.07%.

For `COc1ccc(C(C)(NC(C)=O)c2nc(-c3ccc(S(C)(=O)=O)cc3)cs2)cc1` (stereo not drawn), the “activity change, negative = inhibition” value was 8.43%.

As for `CCOC1=C2[C@@H](CN(S(=O)(=O)c3ccc(C)cc3)[C@H]2c2ccccc2F)[C@H]2C(=O)N(Cc3ccccc3)C(=O)[C@H]2C1`, the “activity change, negative = inhibition” value is -12.5%.

In the case of `CCC(CC)C(=O)N1CCc2cc(OC)c(OC)cc2C1COc1ccc(F)cc1` (stereo not drawn), the “activity change, negative = inhibition” value is -6.92%.

As to `CCCCCCCNc1ccc(/C=C/c2ccnc3ccccc23)cc1`, the “activity change, negative = inhibition” value was 14.6%.

As for `COc1ccc2c(C(=O)c3ccc(C)cc3)n(CCC(N)=O)[n+]([O-])c2c1`, the “activity change, negative = inhibition” value is -5.46%.

In the case of `CO[C@H]1O[C@@H]2O[C@@]3(C)CC[C@@H]4[C@@H](C)CC[C@@H]([C@H]1C)[C@@]24OO3`, the “activity change, negative = inhibition” value was -8.19%.

Turning to `Cc1cc(C)n2c(NCc3ccccc3)c(CC(C)C)nc2n1`, the “activity change, negative = inhibition” value was 18.6%.

As for `Cc1cccc(NC(=O)COC(=O)c2ccccc2OCc2cccc(Br)c2)c1`, the “activity change, negative = inhibition” value is -15.5%.

In the case of `CSc1nc(-c2ccccc2)nc(C(Cl)Cl)n1`, the Potency was 10 µM (active).

As for `CCCCn1nnnc1C(c1cccc(OC)c1OC)N1CCN(C/C=C/c2ccccc2)CC1` (stereo not drawn), the “activity change, negative = inhibition” value was -4.84%.

For `CS(=O)c1ccc(/C=C2\C=Cc3ccccc32)cc1` (stereo not drawn), the “activity change, negative = inhibition” value was 3.52%.

For `NC(c1ccccc1)c1csc(NC(=O)Nc2cccc(C(F)(F)F)c2)n1` (stereo not drawn), the Potency is 11.2 µM (active).

Turning to `COc1ccc(-c2nc(=N)sn2-c2ccccc2)cc1`, the “activity change, negative = inhibition” value is -26.5%.

As for `S=c1[nH]c(=S)c2n[nH]nc2[nH]1`, the “activity change, negative = inhibition” value was -10.3%.

As to `Cc1csc(NCC(=O)c2c[nH]c3ccccc23)n1`, the “activity change, negative = inhibition” value was -23%.

Take `COc1ccc(C(=O)NCc2nnc(SCC(=O)NC3=NCCS3)n2C)cc1`: the “activity change, negative = inhibition” value is 1.83%.

On to `SCc1nc2ccc(Cl)cc2[nH]1`, for which the “activity change, negative = inhibition” value is -13.3%.

For `Cc1noc(C)c1COc1ccc2ccc(=O)oc2c1`, the “activity change, negative = inhibition” value is -14.6%.

With `COc1cc(/C=C2\Oc3ccc(C#Cc4ccc(O)cc4)cc3C2=O)cc(OC)c1`, the Potency was 8.91 µM (active).

As to `O=S1(=O)CC(N2CCN(Cc3ccccc3F)CC2)CN1Cc1cn(Cc2ccccc2)nn1` (stereo not drawn), the “activity change, negative = inhibition” value was -1.01%.

Turning to `COc1ccc(-c2csc(C(O)c3cccc(Cl)c3)n2)cn1` (stereo not drawn), the “activity change, negative = inhibition” value is -10.5%.

Take `CCCCC(=O)N/N=C/c1c(O)n(CC)c(=S)n(CC)c1=O`: the Potency was 12.6 µM (active).

As to `CN(O)C(=S)c1ccccc1`, the Potency is 11.2 µM (active).

On to `CCOC(=O)[C@]12CCC=C1N(Cc1cccc3ccccc13)C(=O)[C@H](CC(=O)NCc1cccc(C(F)(F)F)c1)C2`, for which the “activity change, negative = inhibition” value is -28.4%.

As for `CC(C)(C)c1ccc(C(=O)C[n+]2cccc3cc(Cl)ccc32)cc1`, the “activity change, negative = inhibition” value was 313%.

`C=CCC[C@H](Cc1ccc(F)cc1)C(=O)OC[C@@H](NC(=O)[C@@H](CC=C)CC(=O)N[C@H](CO)Cc1ccccc1)C(C)(C)C`: the Potency is 11.2 µM (active).

For `CNC(=O)c1cccc2nc3ccccc3nc12`, the Potency was 6.31 µM (active).

Turning to `c1ccc(Cc2c(-c3ccco3)nc3c4ccccc4ccn23)cc1`, the “activity change, negative = inhibition” value is -0.586%.

`CN1CCN(c2ccc(NC(=O)c3cc(Cl)c4c(c3)OCCO4)cc2)CC1`: the “activity change, negative = inhibition” value is -3.42%.

For the molecule `Cc1nc2c(OCc3ccc(Cl)cc3)cccn2c1N(C)Cc1cccs1`, the “activity change, negative = inhibition” value was -19.4%.

In the case of `Fc1ccc2[nH]c3c(N4CCN(Cc5ccc6c(c5)OCO6)CC4)ncnc3c2c1`, the Potency is 6.31 µM (active).

Turning to `CN(C)c1cccc(NC(=O)c2ccc(-c3ccc(F)c(F)c3)c3ccoc23)c1`, the “activity change, negative = inhibition” value was -9.75%.

Take `OCCCNc1nccc(-c2cc(Nc3cccc(Cl)c3)ncn2)n1`: the Potency is 0.891 µM (active).

`COC(=O)c1ccc(NC(=O)CSc2nnc(C3CC3)n2C)cc1`: the “activity change, negative = inhibition” value was -11.9%.

For `Cc1cccc(NC(=O)c2nnn(-c3cccc(C(F)(F)F)c3)c2N)c1`, the “activity change, negative = inhibition” value is -9.05%.

Regarding `C#CCOCCOCCOCCNc1nc(N2CCN(C(=O)CCCCCCCCCCNC(=O)[C@H]([C@@H](C)CC)n3cc(CCCCN=C(N)N)nn3)CC2)nc(N2CCN(C(=O)CCCCCCCCCCNC(=O)[C@H](CO)n3cc(CCCSC)nn3)CC2)n1`, the Potency is 15.8 µM (active).

With `CC(C)C1C(=O)N(Cc2cn(CCC3OCCO3)nn2)CCS(=O)(=O)N1Cc1ccc(-c2ccccc2C(F)(F)F)cc1` (stereo not drawn), the “activity change, negative = inhibition” value was -11.9%.

For the molecule `CN(C)c1ccc(/C=C/C=C/c2ccnc3ccccc23)cc1`, the “activity change, negative = inhibition” value is 128%.

The values are drawn from PubChem BioAssay AID720580 (National Center for Advancing Translational Sciences (NCATS), 2013).
